Experimental data taken from the supplement of paper PMC3545927.
The list shows a part of the results. No count for the full screen is at hand.

Biological target: furin, P09958
Assay: furin cleavage Z-score vs untreated control; higher = more cleavage, active = 3.5 or more, inactive = 1 or less, 8 variable residues between constant flanks
How it was run: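 Abundance of DNA freed from bead-bound 8-mer peptide–cDNA fusions by purified furin was measured as sequencing read counts after PCR adapter tagging. Cutting ran 7.5, 15 or 30 min in 0.01 ml of 50 mM HEPES pH 7.5 with CaCl2 and NaCl at 1:10 enzyme:substrate. The cleavage Z-score expresses these log counts against furin-free reactions after lowess adjustment and median absolute deviation scaling.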

Chain of furin, P09958 (P09958 whole entry): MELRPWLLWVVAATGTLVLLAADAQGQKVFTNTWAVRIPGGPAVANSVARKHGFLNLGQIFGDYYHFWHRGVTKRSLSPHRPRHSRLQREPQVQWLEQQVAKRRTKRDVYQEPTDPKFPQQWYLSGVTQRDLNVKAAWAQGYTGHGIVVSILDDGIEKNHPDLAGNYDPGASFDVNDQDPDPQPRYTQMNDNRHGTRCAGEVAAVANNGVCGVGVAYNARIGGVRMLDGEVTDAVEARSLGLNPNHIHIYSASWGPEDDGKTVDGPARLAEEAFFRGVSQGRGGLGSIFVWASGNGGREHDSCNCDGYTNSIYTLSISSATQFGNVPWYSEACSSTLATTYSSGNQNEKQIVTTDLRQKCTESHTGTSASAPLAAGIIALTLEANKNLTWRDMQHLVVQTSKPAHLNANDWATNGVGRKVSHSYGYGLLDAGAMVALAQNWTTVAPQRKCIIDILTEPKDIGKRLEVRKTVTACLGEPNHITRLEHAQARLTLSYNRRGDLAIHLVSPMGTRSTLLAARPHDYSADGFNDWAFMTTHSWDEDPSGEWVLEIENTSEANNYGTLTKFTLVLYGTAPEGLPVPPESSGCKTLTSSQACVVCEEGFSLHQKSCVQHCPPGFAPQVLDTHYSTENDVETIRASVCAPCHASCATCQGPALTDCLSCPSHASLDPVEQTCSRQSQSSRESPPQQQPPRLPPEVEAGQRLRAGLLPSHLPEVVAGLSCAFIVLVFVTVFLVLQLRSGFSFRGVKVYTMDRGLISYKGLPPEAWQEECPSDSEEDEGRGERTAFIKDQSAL

Sequence	furin cleavage Z-score (7.5 min)	furin cleavage Z-score (15 min)	furin cleavage Z-score (30 min)
CAVVCCSMSDAGNASASA [HC2091]	-0.81 (inactive)	0.345 (inactive)	-0.759 (inactive)
CALCECYDAGAGNASASA [HC919]	-0.871 (inactive)	0.625 (inactive)	-1.3 (inactive)
CAGHVKNGTMAGNASASA [HC1179]	0.572 (inactive)	0.821 (inactive)	0.846 (inactive)
CARIRRGTDEAGNASASA [FS-1956]	12.4 (active)	12.2 (active)	8.37 (active)
CARIRRDVRVAGNASASA [FS-1899]	8.22 (active)	10.4 (active)	7.12 (active)
CARIRRDANEAGNASASA [FS-3189]	13.3 (active)	13.5 (active)	9.85 (active)
CARIKKDKKEAGNASASA [FS-2951]	-1.75 (inactive)	-0.739 (inactive)	-0.88 (inactive)
CARGARGVRVAGNASASA [FS-2929]	-0.658 (inactive)	-0.415 (inactive)	-0.385 (inactive)
CAVALSTTGEAGNASASA [HC843]	-1.85 (inactive)	-1.96 (inactive)	-0.758 (inactive)
CARFSKSADEAGNASASA [FS-2927]	-0.221 (inactive)	-0.408 (inactive)	-0.912 (inactive)
CAEVPCHRPGAGNASASA [HC2416]	-0.244 (inactive)	-0.922 (inactive)	0.598 (inactive)
CATKVCGAPPAGNASASA [HC441]	0.138 (inactive)	0.123 (inactive)	-0.197 (inactive)
CARPRRSAGKAGNASASA [FS-2059]	6.62 (active)	6.92 (active)	6.48 (active)
CARPRRGSLRAGNASASA [FS-2502]	-1.01 (inactive)	-0.431 (inactive)	1.07
CARPRRSAPKAGNASASA [FS-3200]	8.12 (active)	8.75 (active)	6.05 (active)
CARPRRRLGPAGNASASA [FS-2503]	0.585 (inactive)	1.48	1.2
CARPRRFFPGAGNASASA [FS-1964]	-0.922 (inactive)	-0.718 (inactive)	-0.224 (inactive)
CARPRRGSHPAGNASASA [FS-2359]	0.189 (inactive)	1.65	2.41

Sequence	furin cleavage Z-score (7.5 min)	furin cleavage Z-score (15 min)	furin cleavage Z-score (30 min)
CARPRRSAHRAGNASASA [FS-1863]	8.93 (active)	9.74 (active)	8.89 (active)
CAYVVTSTWVAGNASASA [HC2149]	0.323 (inactive)	-0.464 (inactive)	-0.44 (inactive)
CANGVCWTVYAGNASASA [HC698]	-1.07 (inactive)	2.25	-1.18 (inactive)
CANIIMFAPTAGNASASA [HC1576]	-0.25 (inactive)	-0.574 (inactive)	-0.569 (inactive)
CAARGGRAAIAGNASASA [HC1627]	0.309 (inactive)	-1.06 (inactive)	0.234 (inactive)
CARVGRGVSIAGNASASA [FS-2195]	-0.488 (inactive)	-0.0472 (inactive)	2.09
CALVGLMALTAGNASASA [HC572]	-0.292 (inactive)	-0.497 (inactive)	-0.985 (inactive)
CARVCRSDNTAGNASASA [FS-2194]	2.3	1.13	4.01 (active)
CARVGRSSKQAGNASASA [FS-2838]	0.0354 (inactive)	0.533 (inactive)	2.07
CARVGRQVVTAGNASASA [FS-2470]	1.41	4.05 (active)	2.16
CAMALYDVVTAGNASASA [HC1457]	-0.109 (inactive)	-0.594 (inactive)	1.06
CARVGRSLPTAGNASASA [FS-2098]	8.92 (active)	10.2 (active)	8.81 (active)
CARKGRSEDIAGNASASA [FS-2341]	0.928 (inactive)	1.18	-0.197 (inactive)
CARVGRSVTDAGNASASA [FS-3117]	9.08 (active)	9.86 (active)	8.63 (active)
CARVPRDPSTAGNASASA [FS-2620]	0.232 (inactive)	0.063 (inactive)	1.18
CARKGRVVIDAGNASASA [FS-2263]	-1.41 (inactive)	-0.368 (inactive)	0.767 (inactive)
CARVCCSMSYAGNASASA [HC1993]	-1.56 (inactive)	0.796 (inactive)	0.275 (inactive)
